A selection: hits, their analogues and other compounds. The true share with any hit is near 27%.
EphB4 antag – EphB4-ephrin-B2 interaction antagonism; inhibition, % at 7 µM; EphB4 LBD / TNYL-RAW-Alexa532 peptide, fluorescence polarization; 97,000 tested, 0.15% active; AID 720;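 active means inhibition above the screen-wide mean inhibition plus 3 SD, cut at about 15% in these data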
Target sequence (P54760 whole entry, looked up, the tested form may be a part): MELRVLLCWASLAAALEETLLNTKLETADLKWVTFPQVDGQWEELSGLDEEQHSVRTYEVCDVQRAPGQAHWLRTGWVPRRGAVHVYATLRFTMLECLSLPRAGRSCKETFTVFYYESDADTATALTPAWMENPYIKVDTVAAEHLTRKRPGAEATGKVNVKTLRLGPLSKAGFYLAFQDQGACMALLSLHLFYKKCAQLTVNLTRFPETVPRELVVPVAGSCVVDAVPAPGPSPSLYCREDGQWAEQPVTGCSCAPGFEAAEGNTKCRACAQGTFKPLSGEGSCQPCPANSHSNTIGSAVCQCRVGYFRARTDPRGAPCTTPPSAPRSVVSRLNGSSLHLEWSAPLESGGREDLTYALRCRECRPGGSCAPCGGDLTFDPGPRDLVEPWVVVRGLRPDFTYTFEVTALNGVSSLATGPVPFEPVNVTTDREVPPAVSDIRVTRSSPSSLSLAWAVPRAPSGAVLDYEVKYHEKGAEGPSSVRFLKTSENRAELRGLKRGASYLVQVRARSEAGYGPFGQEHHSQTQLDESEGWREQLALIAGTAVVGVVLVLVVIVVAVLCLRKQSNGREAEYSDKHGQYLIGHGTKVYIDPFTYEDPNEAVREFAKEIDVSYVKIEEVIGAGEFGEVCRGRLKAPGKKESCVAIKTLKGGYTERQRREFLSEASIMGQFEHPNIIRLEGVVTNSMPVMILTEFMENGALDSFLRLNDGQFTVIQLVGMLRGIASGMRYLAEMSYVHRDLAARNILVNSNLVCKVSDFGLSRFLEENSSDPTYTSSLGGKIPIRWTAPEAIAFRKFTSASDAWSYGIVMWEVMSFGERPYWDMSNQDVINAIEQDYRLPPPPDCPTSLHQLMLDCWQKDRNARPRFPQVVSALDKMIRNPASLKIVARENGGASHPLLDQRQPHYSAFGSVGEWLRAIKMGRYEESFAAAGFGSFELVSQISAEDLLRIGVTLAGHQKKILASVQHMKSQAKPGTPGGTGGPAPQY
CYP2C9 activ – CYP2C9 (human) activation; P11712; recombinant CYP2C9, luciferin-H conversion, luminescence; stronger effect = higher value; factor 1 = untreated enzyme, 0 = blocked; activation factor at 5 µM; 96,000 tested, 1.4% active;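 active means activation factor of 2 or more for CYP2C9 at a 5 µM dose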
CYP2C19 inh – human CYP2C19 inhibition | P33261 | CYP2C19 Supersomes, luciferin-H EGE luminescence, 30 min | inhibition, % at 5 µM | 96,000 tested, 21% active;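 active means CYP2C19 inhibition above a set limit at 5 µM in the primary screen, cut at about 50% in these data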
CYP2C19 act – cytochrome P450 2C19 (human) activation. recombinant CYP2C19, luciferin-H EGE luminescence; stronger effect = higher value; 0 = fully inhibited enzyme, 1 = untreated enzyme. activation factor at 5 µM. 96,000 tested, under 10 active. AID 1025;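 active means activation factor of at least 2 at 5 µM in the primary screen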
CYP2C9 inhib – inhibitors of human CYP2C9; P11712; CYP2C9 Supersomes, luciferin-H conversion, luminescence; inhibition, % at 5 µM; 96,000 tested, 20% active; AID 777;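 active means blocking of liver enzyme CYP2C9 beyond about 50% at 5 µM, limit read from the data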
Large screens that a line does not name were inactive.

Cc1cc(OCc2nn[nH]n2)c2c(C)c(CC(=O)O)c(=O)oc2c1	none
COCCNS(=O)(=O)c1ccc2c(c1)C(=O)c1cc(S(=O)(=O)NCCOC)ccc1-2	CYP2C9 inhib 64.1
Cc1ccc(Cn2ccc(-c3cnc(-c4ccccc4)s3)n2)cc1	none
C=CCNc1nc(NCc2ccccc2)c(C#N)c2c1CN(C)CC2	none
COc1ccccc1NC(=O)NC(=O)N(C(C)C)S(C)(=O)=O	none
O=C1NCC(c2ccccc2)C1C(=O)N/N=C\c1ccc(-c2cccc(Cl)c2Cl)o1 (stereo not drawn)	CYP2C9 inhib 59
CS(=O)(=O)N(CC(N)=O)Cc1ccc(Cl)cc1	none
c1ccc(-c2nc[nH]c2-c2ccccc2)cc1	none
CCCOc1ccc(-c2nnc(-c3cccs3)o2)cc1	none (no result: CYP2C9 activ, CYP2C19 inh, CYP2C19 act, CYP2C9 inhib)
CCN(CC)CCNC(=O)NC1CCCCC1	none (no result: EphB4 antag)
COc1ccc2[nH]c(=O)c(CNc3cccc(C)c3)cc2c1	CYP2C19 inh 82.4
COc1ccc(-c2c(C#N)c(C)nc3c2C(=O)c2ccccc2-3)cc1	CYP2C19 inh 56.6
O=C(CSc1ccccc1C(=O)NCCCN1CCCC1=O)NCc1ccco1	none
Cc1csc(NC(=O)C2CCCN(S(=O)(=O)c3cccnc3)C2)n1 (stereo not drawn)	none
COC(=O)c1cc(OC)c(OC)cc1NC(=O)CCCCCN1C(=O)CCC1=O	CYP2C19 inh 62.1
COc1ccc2nc(NC(=O)CSc3nc(C)cc(=O)[nH]3)sc2c1	CYP2C9 inhib 52
Cc1ccc(Cl)cc1N1CCN(Cc2nnnn2Cc2ccco2)CC1	CYP2C19 inh 76.8, CYP2C9 inhib 93.1
Clc1ccc(CSc2snnc2-c2ccccc2)cc1	none
O=C(c1ccc(F)cc1)n1ccc(-c2cnc(-c3ccccc3)s2)n1	none
O=C(Nc1nnc(C2CC2)o1)c1ccc(S(=O)(=O)N2CCCc3ccccc32)cc1	CYP2C9 inhib 94.7 (no result: EphB4 antag)
CCCCn1c(=O)c(C(=O)OCC)c(O)c2ccccc21	none
CCOC(=O)c1cccnc1SCC(=O)N(C)c1ccccc1	none
Cc1nc2cc(NS(=O)(=O)c3c(C)c(C)cc(C)c3C)ccc2s1	none (no result: CYP2C9 activ, CYP2C19 inh, CYP2C19 act, CYP2C9 inhib)
COc1ccc(OC)c(NC(=O)C23CCC(C)(C(=O)O2)C3(C)C)c1 (stereo not drawn)	CYP2C9 activ 2, CYP2C19 inh 60.7
Nc1nnc(SCCOc2ccccc2)s1	CYP2C19 inh 87, CYP2C9 inhib 63
Brc1ccc(-c2noc(COc3ccc4ccccc4c3)n2)o1	none
CCc1ccc(NC(=O)CCn2ccnc2C)cc1	CYP2C19 inh 83, CYP2C9 inhib 68
COc1cc(C2C(C(=O)c3cccs3)=C(O)C(=O)N2c2cc(C)on2)ccc1O (stereo not drawn)	none
Cc1ccc(NC(=O)COc2ccc(-n3cnnn3)cc2)cc1C	none (no result: CYP2C9 activ, CYP2C19 inh, CYP2C19 act, CYP2C9 inhib)
CC1(C)Cc2ccccc2C(N)=C1C#N	CYP2C19 inh 94, CYP2C9 inhib 78
CCCc1nc(N2CCOCC2)c2sc(=S)n(-c3ccccc3)c2n1	none
Cc1nc2ccc(NS(=O)(=O)c3c(C)c(C)cc(C)c3C)cc2s1	CYP2C9 inhib 74
O=C(CCN1C(=O)c2ccncc2C1=O)Nc1ccc(F)cc1	none
COc1ccc(NC(=O)c2cccnc2N2CCCCC2)cc1	none (no result: CYP2C9 activ, CYP2C19 inh, CYP2C19 act, CYP2C9 inhib)
CCOC(=O)N1CCC(N2Cc3cccc(C(=O)NCC4CCN(CC(C)C)C4)c3C2=O)CC1 (stereo not drawn)	CYP2C19 inh 86.1, CYP2C9 inhib 95.9
CCCn1nnnc1SCC(=O)N1CCCc2ccccc21	CYP2C19 inh 82.6
CCCCC1CCC(C(=O)Nc2c(C)n(C)n(-c3ccccc3)c2=O)CC1 (stereo not drawn)	none (no result: CYP2C9 activ, CYP2C19 inh, CYP2C19 act, CYP2C9 inhib)
O=C(Nc1ccccc1Cl)c1cccc(NS(=O)(=O)c2ccccc2)c1	CYP2C19 inh 89, CYP2C9 inhib 75
O=C(c1cnccn1)N1CCN(c2ccccc2)CC1	CYP2C19 inh 52.9
O=C(C1CC1)N1CCc2cc(Br)cc(S(=O)(=O)NCc3ccccn3)c21	none (no result: EphB4 antag)
Cc1ccc(-c2cc(-c3ccccc3Cl)c(C#N)c(N)n2)o1	CYP2C19 inh 92, CYP2C9 inhib 82
Cc1ccc(C2C=C(c3ccccc3OC(F)F)Nc3ncnn32)cc1 (stereo not drawn)	CYP2C9 inhib 66.3 (no result: EphB4 antag)
Cc1nnc(NC(=O)c2ccc(C)c(S(=O)(=O)N3CCCCCC3)c2)s1	none
CCOc1ncccc1C(=O)OCC(=O)c1cc(C)n(Cc2ccco2)c1C	CYP2C9 activ 2.3, CYP2C19 inh 80.4
Cc1ccc(C)c(-n2c(Cc3cc(=O)[nH]c(=O)[nH]3)nnc2SC(C)C)c1	none
CCOC(=O)N1CCC(NC(=O)Cn2c3c(c(-c4ccccc4Cl)cc2=O)CCC3)CC1	CYP2C9 inhib 54 (no result: EphB4 antag)
O=C(Nc1ccc2nc(-c3ccc4nc[nH]c4c3)[nH]c2c1)c1cccs1	CYP2C9 inhib 61
Cn1c(NC(=O)c2cc(-c3ccc4c(c3)OCO4)nc3ccccc23)cc(=O)n(C)c1=O	CYP2C9 inhib 73.1
O=C1OCCC1S(=O)(=O)c1ccc2ccccc2c1 (stereo not drawn)	CYP2C9 activ 5
COc1cc(C(=O)NCCCNc2nc3cc(C)cc(C)c3cc2C#N)cc(OC)c1OC	CYP2C19 inh 57.4
O=S(=O)(NCc1ccccc1)c1cccs1	CYP2C19 inh 50.8
COc1ccc(C(C#N)N2CCOCC2)cc1 (stereo not drawn)	none (no result: CYP2C9 activ, CYP2C19 inh, CYP2C19 act, CYP2C9 inhib)
N/C(=N\OS(=O)(=O)c1ccccc1)c1ccncc1	none
COc1ccc(NC(=O)N[C@@H](CCSC)C(=O)O)cc1Cl	none
C=CCn1c(NC(=O)CC)c(C(=O)OCC)sc1=S	CYP2C19 inh 52
Clc1cccc(-c2nnc(SCc3nc4ccccc4[nH]3)n2Cc2ccco2)c1	CYP2C19 inh 82.5, CYP2C9 inhib 87.0
Cc1c(C#N)c2ccccc2n1CC(=O)N1CCc2ccccc2C1	none (no result: EphB4 antag)
CCOc1ccccc1C1CC(c2ccc(F)cc2)Nc2nc(N)nn21 (stereo not drawn)	CYP2C19 inh 65
O=C(COc1ccc(Br)cc1CO)Nc1ccccc1	CYP2C19 inh 88.6, CYP2C9 inhib 70.8
Cc1ccc(-n2ccnc2SCC(=O)N(CC(C)C)C2CCS(=O)(=O)C2)c(C)c1 (stereo not drawn)	none
CCC(=O)N1C(C(=O)NCc2ccc(OC)cc2)CSC1c1ccc(OC)cc1 (stereo not drawn)	none

Screens deposited in PubChem BioAssay by several laboratories.
